Sampled rows, rich in hits. Any-hit rate of the full collection: about 21%.
Giardia FBPA inh: blocks Giardia fructose-bisphosphate aldolase activity. A8B2U2. purified Giardia FBPA. Potency, µM (titrated, usually from 59.6 µM), actives largely listed as inhibitors. hit rate 0.71% among 290,000. AID 2451; further: nearly all actives have a fitted effect of over 55% in size
Target sequence (A8B2U2 whole entry, looked up): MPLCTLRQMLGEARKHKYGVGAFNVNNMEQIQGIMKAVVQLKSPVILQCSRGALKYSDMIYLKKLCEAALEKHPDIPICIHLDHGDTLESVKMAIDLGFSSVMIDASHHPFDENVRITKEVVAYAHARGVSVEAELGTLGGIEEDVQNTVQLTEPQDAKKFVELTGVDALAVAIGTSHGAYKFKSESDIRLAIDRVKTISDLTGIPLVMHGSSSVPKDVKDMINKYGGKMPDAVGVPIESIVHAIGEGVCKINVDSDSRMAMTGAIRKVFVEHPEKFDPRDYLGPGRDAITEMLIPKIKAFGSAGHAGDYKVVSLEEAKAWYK
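40 nM FBPA preincubated 10 min at RT with compound (up to 57.5 uM final), then substrate plus GAPDH/TPI/NAD/arsenate coupling and diaphorase/resazurin added. Fluorescence read after 20 min at RT, 525/598 nm.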
Cycloheximide cs: affects cycloheximide protein synthesis inhibition readout, counter-screen; hit rate 12% among 300,000; max response, %; AID 2314; cell reporter, cycloheximide protein synthesis inhibition counterscreen; in the data active means max response mostly above about 13%, no sharp cut-off; inactive means mostly below about 14%; further: read at 38.3 µM for the half of the compounds with a filed dose
Shiga toxin inh: Shiga toxin inhibition; Vero cells, Shiga toxin protein synthesis inhibition reporter; inhibition, % at 38.7 µM; hit rate 9.2% among 290,000; AID 2315; in the data active means inhibition mostly above about 28%, no sharp cut-off; inactive means mostly below about 43%
NS1 inh: blocks influenza NS1 protein function; Potency, µM (titrated, usually from 46.1 µM); hit rate 0.4% among 270,000; AID 2326; calls by dose curve; further: actives are rising curves; nearly all actives have a fitted effect of over 50% in size
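S. cerevisiae expressing influenza A NS1, grown in glucose, washed, then diluted 1:100 into pH 6.0 -URA galactose medium with 23 nl compound. Growth recovery read as OD600; NS1-free strain serves as control.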
Pf growth 48h: P. falciparum growth inhibition at 48 hours (one generation); P. falciparum luciferase growth in erythrocytes, 48 h; Potency, µM (titrated, usually from 28.7 µM), most hits filed as inhibitors; hit rate 5.9% among 310,000; AID 504832
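A one-generation exposure of luciferase-tagged malaria parasites in RPMI 1640/Albumax erythrocyte culture, 37 C and 5% CO2. Inhibition is inferred from decreased luminescence after adding detection reagent.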
Pf growth 96h: P. falciparum growth inhibition at 96 hour, primary screen for plastid delayed-death inhibitors | P. falciparum luciferase reporter growth, 96 h | hit rate 6.9% among 320,000 | Potency, µM (series often up to 28.7 µM), actives largely listed as inhibitors
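Readout is luminescence from an integrated firefly luciferase in P. falciparum. Red cells, 2% hematocrit and 0.05% parasitemia final, were cultured with compound through two parasite generations (96 hours) at 37 C, 5% CO2.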
A number is an active result; i = inactive; ? = inconclusive; nt = not tested or not shown; [ ] = another dose, or the depositor's remark. Unless noted, the call rests on the fitted dose curve; in most records, active means well fitted curve in the direction sought with a large enough effect; inconclusive means small, poorly fitted or top-dose-only effect, or another doubt; inactive means no such curve, though single readings can be large; an effect the other way counts as inactive or inconclusive.

SMILES	Giardia FBPA inh	Cycloheximide cs	Shiga toxin inh	NS1 inh	Pf growth 48h	Pf growth 96h
C=C1CCN([C@H](C(=O)NCc2ccco2)C(C)C)S(=O)(=O)c2ccccc21	i	i	i	i	i	i
CCOC(=O)c1sc(NC(=O)/C=C/c2ccccc2)nc1C	i	i	i	i	i	i
CC(C)(C)C(=O)Nc1ccccc1N1CCN(c2ccc(F)cc2)CC1	i	i	i	i	?	i
CCOC(=O)c1sc(Nc2nc(OC)cc(OC)n2)nc1C	i	i	i	i	?	i
COc1cccc(C2=CC(c3cccc(OC)c3OC(F)F)n3nnnc3N2)c1 (stereo not drawn)	i	17	i	i	?	i
Nc1c(S(=O)(=O)c2ccccc2)c2nc3ccccc3nc2n1Cc1ccco1	i	i	i	?	?	12µM
COc1cc(COC(=O)c2cnc(C)cn2)c(OC)cc1Br	i	i	i	i	i	i
N#Cc1cc2c(nc1SCC(=O)O)CCCC2	i	i	i	i	i	i
COc1ccc(-c2nc3cnc(Oc4cccc(Cl)c4)nc3n(C3CC3)c2=O)cc1	i	nt	nt	nt	nt	nt
CC(C)c1ccc2oc(-c3cc(N)ccc3O)nc2c1	i	i	i	i	i	i
CCn1c(SCC(=O)N2CCCC2)nnc1-c1ccco1	i	i	i	i	i	i
CCc1ccc(CN(C)C(=O)C2=CC=CN3CCS(=O)(=O)N=C23)cc1	nt	nt	nt	nt	i	i
CCOC(=O)Nc1sc2c(c1C#N)CCC(C)C2 (stereo not drawn)	i	46	91	i	i	?
CC(=O)c1ccc(NC(=O)c2c(C)nn(-c3ccccc3)c2Cl)cc1	?	i	i	i	i	i
COc1cccc(N/C(SCc2ccccc2C)=C(/C#N)C(=O)NCc2cccs2)c1	i	i	i	i	?	2.08µM
COc1ccc(C(=O)n2cnc3ccccc32)cc1[N+](=O)[O-]	i	i	i	i	i	?
N#Cc1ccc(CN2CCN(C(=O)CNC(=O)Cc3ccccc3)CC2)cc1	nt	nt	nt	nt	i	i
CC(=O)Nc1ccc(NC(=O)C(=O)c2cn(CC(=O)N3CCCC3)c3ccccc23)cc1	i	i	i	i	i	i
COc1cc(/C=C(/C(=O)c2cccs2)c2nc3ccccc3[nH]2)ccc1O	i	65.7	110.8	?	2.08µM	1.17µM
CCCC(C)NC(=O)C1c2ccccc2Oc2ccccc21 (stereo not drawn)	i	i	i	i	i	?
COc1ccc(Cc2nc3ccccc3[nH]c2=O)cc1	i	i	i	i	i	i
Cc1[nH]n(-c2ccccc2)c(=O)c1N=Nc1ccccc1C(=O)O	i	i	i	?	i	?
CN1CCN(C(=O)/C=C\C(=O)O)CC1	i	i	i	i	i	?
COC(=O)C1=C(C(=O)OC)[C@@H]2N(C)c3ccc(OC)cc3[C@@]23C[C@@H](C(=O)OC)N(S(=O)(=O)c2cccs2)C3=N1	i[12.9 µM]	nt	nt	nt	nt	nt
Nc1ccc(-c2nc3ccccc3o2)cc1	i	57	91	i	i	i
SMILES	Giardia FBPA inh	Cycloheximide cs	Shiga toxin inh	NS1 inh	Pf growth 48h	Pf growth 96h
CC1(C)CC(=O)c2cc(NC(=O)c3ccccc3)c(=O)oc2C1	i	27.0	54.8	i	i	i
Cc1ccc(-c2nc(-c3cccnc3)no2)cc1	i	48	90	i	i	i
Cc1cc(C(=O)O)ccc1N/C=C1\CCCC(C)C1=O (stereo not drawn)	i	i	i	i	i	nt
COc1ccc(C(=O)N/C(=C\c2cccs2)c2nc3ccccc3[nH]2)cc1OC	i	21.5	98.4	i	?	?
O=C(CNS(=O)(=O)c1ccc(Br)cc1)N1CCN(Cc2ccccc2)CC1	nt	i	i	i	i	?
O=C(/C=C/c1cccc(Cl)c1)c1nc2ccccc2[nH]1	i	14.2	i	i	?	i
C/C=C/c1ccc(OCCn2cncn2)c(OC)c1	i	i	i	i	i	i
Cc1cc(S(=O)(=O)/N=C(\N)c2ccc(C(N)=O)cc2)cc(C)c1F	i	i	i	i	i	i
CCC(=O)c1ccc(OCC(=O)NCC2(N3CCCCC3)CCCCC2)cc1	i	i	i	nt	i	4.7µM
Cc1ccc(OCCn2cc(/C=C(\C#N)C(=O)NCC3CCCO3)c3ccccc32)cc1 (stereo not drawn)	i	i	i	?	10.4µM	i
CCN(CC)S(=O)(=O)c1cccc(C(=O)N/N=C/c2ccc([N+](=O)[O-])o2)c1	i	i	i	nt	?	4.1µM
OC(CNCc1ccc(Cl)cc1)(c1ccccc1)c1ccc(F)cc1 (stereo not drawn)	i	i	i	nt	13.1µM	?
COc1ccc(C(=O)c2ccccc2)cc1	i	31	i	nt	i	?
COc1ccc(COC(=O)c2c(C)nn(-c3ccccc3)c2Cl)cc1	i	22.3	39.5	i	i	i
C[C@H](NS(=O)(=O)c1ccccc1)C(=O)OCC(=O)NC(=O)Nc1ccc2c(c1)OCCO2	i	74	86	i	i	i
CCCn1cnc2cc(NCc3cccs3)ccc21	i	32.8	106.0	i	i	i
O=S(=O)(c1ccccc1)c1cnn(-c2ccccc2)c1-c1ccc(F)cc1	i	i	i	i	?	5.9µM
Cc1sc2nc(CSc3ccccc3)nc(N3CCOCC3)c2c1C	i	i	i	i	?	?
COc1ccc(C(=O)c2ccc(Br)cc2)cc1	i	i	i	i	12µM	?
Cc1ccccc1NS(=O)(=O)c1ccc(C(=O)N2CCN(c3ccccc3O)CC2)cc1	i	i	i	i	13µM	5.2µM
Cc1sc2nc(CSc3ccccc3)nc(N3CCC(C(N)=O)CC3)c2c1C	i	i	i	i	?	11.7µM
CC(=O)Nc1ccc(Nc2nc(-c3sc(C)nc3C)cs2)cc1	i	11	i	i	i	?
O=C1C=C(NCCO)C(=O)c2cnccc21	i	nt	nt	nt	nt	nt
CCOC(=O)c1nc(N/N=C/c2ccccc2)sc1Br	i	13	i	i	i	?
CC(C)N1CCC2(CC1)Oc1ccc(Br)cc1C1CC(c3cccnc3)=NN12 (stereo not drawn)	i	26.0	61.4	i	?	13.1µM
SMILES	Giardia FBPA inh	Cycloheximide cs	Shiga toxin inh	NS1 inh	Pf growth 48h	Pf growth 96h
COc1cccc(-n2cnnc2SCC(=O)NC2CC2)c1	nt	nt	nt	nt	i	i
Fc1cccc(F)c1-c1nc(-c2ccc(Cl)cc2)no1	i	56.0	62.8	i	i	i
COc1ccc(OCC(=O)Nc2ccccc2N2CCCCC2)cc1	nt	i	i	i	?	i
Cc1ccc(Nc2nc(N)c(C#N)c(CC#N)c2C#N)cc1	i	i	i	i	i	i
COc1ccccc1NS(=O)(=O)c1cccc(C(=O)OCc2nc3ccccc3s2)c1	i	49	76	i	i	i
CCCc1noc(-c2ccc(-c3ccccc3)cc2)n1	i	66	146	i	i	nt
O=C(Nc1ccccc1F)C(=O)c1cn(CC(=O)N2CCCCC2)c2ccccc12	i	33	54	nt	i	i
O=C(Nc1ccc2c(c1)OCO2)c1cc(C2CC2)on1	i	34	52	i	i	i
CCc1ccc(CNCCc2ccccc2F)cc1	i	i	i	i	i	i
COC(=O)c1ccc(CS(=O)(=O)c2ccc(C)cc2)o1	i	i	i	i	i	?
CCOC(=O)c1cnc2ccccc2c1Nc1ccc(C(=O)O)cc1	i	i	i	i	?	?
